KDM5B inh = blocks human KDM5B histone demethylase activity. 220,000 tested, 2.6% active. KDM5B demethylase, FDH-coupled NADH fluorescence (FDH is formaldehyde dehydrogenase). Potency, µM (series often up to 57.7 µM), hits mostly inhibitors; active = well fitted inhibition curve with a large enough effect; also: nearly all actives have a fitted effect of over 70% in size
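Measured: NADH fluorescence change, 30 min, RT. System: KDM5BΔAP 200 nM final, H3K4me3 peptide, α-KG, Fe(II), ascorbate, NAD⁺ plus FDH, pH 7.5 HEPES. Compounds: titrated, 10 min pre-incubation with enzyme.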
Each line names hits and unclear results; the compound was inactive in the other large screens; ! = not active in a repeat. The sample as a whole holds a higher share of hits than the screen did.

CCCc1noc(-c2cccn3c(CNC(=O)c4ccc(F)cc4Cl)nnc23)n1	KDM5B inh 14µM
N#Cc1cccc(NC(=O)Nc2ccc(=O)n3c2[C@@H]2C[C@@H](CN(C(=O)COc4ccccc4)C2)C3)c1	none
O=S(=O)(c1ccccc1C(F)(F)F)N1CCC2(CCCNC2)C1 (stereo not given)	none
O=C(NCc1ccc(C(F)(F)F)cc1)C1CN(c2ccc(Cl)cc2)C(=O)N1 (stereo not given)	none
COc1ccc(CN2C[C@@H](F)[C@@H](OCc3nc4ccncc4[nH]3)C2)cn1	none
COCCOc1ccc2c(n1)CCN(C(=O)c1cccs1)C2	none
O=C(COc1ccccc1-n1cnnc1)NC1CCCc2c1[nH]c1ccccc21 (stereo not given)	none
COC(=O)c1cc(CNC(=O)C2Cc3ccccc3S2)ccc1OC (stereo not given)	none
O=C(COc1ccccc1)N[C@H]1CO[C@H]2[C@@H]1OC[C@@H]2Nc1nccc(-c2cccc(F)c2)n1	none
NC(=O)[C@@H](Cc1c[nH]c2ccccc12)NC(=O)[C@H]1CN(C(=O)c2cccc(F)c2)CCN1C(=O)C1CCNCC1	none
Cc1ccc(NC(=O)Cn2nc(-c3ccc(F)cc3)c3cnc4ccc(C)cc4c32)cc1	none
O=C(CN(CC1CCOC1)C1CC1)NC1CC1 (stereo not given)	none
COc1ccc(NC(=O)N2Cc3[nH]cnc3C[C@H]2c2nc(-c3ccncc3)no2)cc1	none
Cn1cnc([S+](=O)([O-])NC2CCN(C(=O)N3CC4CC(C3)[C@H]3CCCC(=O)N3C4)CC2)c1 (stereo not given in full)	none
COc1ccc(C(=O)N2[C@@H]3CC[C@H]2CC(NC(=O)c2cnc(C)cn2)C3)cc1F (stereo not given in full)	none
COCCn1c(C(=O)NCc2cccnc2)nc2ccccc2c1=O	none
COCCOc1ncccc1-c1noc([C@@H]2CCCN2C2CCN(C(C)=O)CC2)n1	none
O=C(Nc1ccc(-c2nnc3n2CCCC3)cc1)c1ccccc1	none
CC(C)N1CC2CCC(C1)N2Cc1cccc(-c2ccc(F)cc2F)c1	none
Cc1cc(=O)oc2cc(OCC(=O)NC3CCCc4c3[nH]c3ccccc43)ccc12 (stereo not given)	KDM5B inh 16µM
CCCc1noc(-c2cccn3c(CNC(=O)Cc4c[nH]c5ccccc45)nnc23)n1	KDM5B inh 20µM
CSC(C)C(=O)Nc1ccc(Cl)c(Cl)c1 (stereo not given)	none
COc1cccc(CN2C[C@@H](CO)[C@H](C3CCN(C(C)=O)CC3)C2)c1	none
CSc1ccc(CNC(=O)c2cc3c(=O)[nH]c(C)cn3n2)cc1	none
Cc1ccc(C)c(Cn2c(CN3CCN(Cc4ccccc4)CC3)nc3c2c(=O)[nH]c(=O)n3C)c1	none
CCc1nc2c(c(-c3ccc(OC)cc3)n1)CCN([S+](=O)([O-])c1ccc(N(C)C)cc1)CC2	none
Cc1ccccc1-n1c(SCc2nc3ccccc3o2)nnc1N1CCOCC1	none
N#Cc1ccc(Oc2ccc(-c3ccccc3)cc2)cc1	none
Cc1noc([C@@H]2CN(Cc3cccc(Cl)c3)C[C@H]2CO)n1	none
O=C(Nc1cccc(F)c1)Nc1ccc(=O)n2c1[C@@H]1C[C@@H](CN(C(=O)COc3ccccc3)C1)C2	none
O=C(NC[C@H]1O[C@@H](CO)[C@@H](O)[C@H]1N1CCN(c2ccc(F)cc2)CC1)c1cccs1	none
Cc1ccc(C)c(CSc2nc3ncccc3[nH]2)c1	none
CN(C)c1ccc(C(=O)N2CCN(C(=O)c3ccc(N(C)C)cc3)[C@H](C(=O)N[C@H](Cc3c[nH]c4ccccc34)C(N)=O)C2)cc1	KDM5B inh 28µM
CCOC(=O)c1ccc(NC(=O)CN2CCCN(Cc3ccc(OC)cc3)S2(=O)=O)cc1	none
CSCc1ccc(C(=O)NCc2ccco2)cc1	none
CSc1ccccc1C(=O)Nc1c(C)cc(C)cc1Cl	none
CCCc1nc(C)n2ccn(Cc3cccc(C#N)c3)c(=O)c12	none
CCc1ccc(OC(=O)c2ccc(OC)cc2)c(Br)c1	none
Cc1noc(C)c1S(=O)(=O)N1CCCCCCn2c(nnc2-c2ccc(F)cc2)CC1	none
O=C(NCCc1ccccn1)c1cccnc1OC1CCNCC1	KDM5B inh 28.2µM
O=C(c1ccc(Cl)nc1)N1CCC(N2CCCCCC2=O)CC1	none
CCCc1noc(-c2cccn3c(CNC(=O)c4cccc5[nH]ccc45)nnc23)n1	none
C=CCOc1cc(C)c2c(c1C)[C@H](O)C([C@H](C)C(=O)N(C)Cc1ccccc1)CC2 (stereo not given in full)	KDM5B inh 35.5µM
O=C1CCCCC(Cc2ccccc2)(C(=O)NCc2cccc(F)c2)N1 (stereo not given)	none
COc1ccccc1CNC(=O)C1(CCO)CCN(c2ncccn2)C1 (stereo not given)	KDM5B inh 20µM
COc1ccc2cc(C(=O)NC3CCN(C(=O)N4CC5CC(C4)[C@H]4CCCC(=O)N4C5)CC3)[nH]c2c1 (stereo not given in full)	KDM5B inh 28µM
CC(=O)N1CCC(N2CCC[C@H]2c2nc(-c3ccnc(N4CCC(C(N)=O)CC4)c3)no2)CC1	KDM5B inh 22µM
CC(=O)c1cccc(NC(=O)O[C@@H]2CO[C@H]3[C@@H]2OC[C@@H]3Nc2nccc(-c3ccccc3)n2)c1	none
CC1(COc2ccccc2)COc2ccc(C(=O)NCCc3cnc[nH]3)cc2N1 (stereo not given)	KDM5B inh 35µM
O=C(Cc1ccccc1)N1CCn2c(nnc2[C@@H]2C[C@@H](O)CN2Cc2ccccc2)C1	none
CNC(=O)[C@@H]1CN(Cc2ccccc2)C[C@H]1c1n[nH]c(C)n1	none
COc1cccc(NC(=O)NC2CCN(c3nc(C)cc(C)n3)CC2)c1	none
CC1=C[C@@H](CNC(=O)C(C)(C)C)[C@H](C(C)C)C[C@H]1CC(=O)N1CCN(c2ccccn2)CC1	KDM5B inh 20µM
Cc1ccc(C)c(-c2nc(NC(=O)c3cc(C)on3)sc2C)c1	none
COc1ccc(-c2noc(-c3nc(C)no3)n2)cc1	none
C=CCNC(=O)c1ccccc1Nc1ccccc1	none
OCCNC(=S)Nc1ccc(Br)cc1	none
O=C(NCc1ccc(Cn2cccn2)cc1)c1cn[nH]c1-c1ccc(F)cc1	none
O=C(c1ccc2c(c1)OCO2)N1CCC(N2CCNC2=O)CC1	none
Cc1ccc(OCCC2CCN(C(=O)c3ccsc3)C2)cc1 (stereo not given)	none
O=C(NCc1cccs1)c1cc(-c2cccc(C(F)(F)F)c2)c2nncn2n1	KDM5B inh 50.1µM
COCC(=O)N1CC[C@H](c2nnc(-c3ccc(C)cc3)o2)C1	none
CCCN1CNC(=S)N(N2CN(CCC)CNC2=S)C1	none
Cc1ccc(C)c(C(O)Cn2ccn3nc(-c4cccc(Br)c4)cc3c2=O)c1 (stereo not given)	KDM5B inh 32µM
CC(=O)NCCCC(=O)N1CCC2(CC1)CN(C(=O)NC(C)C)Cc1ccccc1O2	none
CSc1cccc(NC(=O)c2cc3c(N4CCCC4)nc(C)cn3n2)c1	none
COc1cccc(Cc2nc3ccccc3nc2SCC(=O)N2CCc3ccccc32)c1	none
CC(=O)N1CCC(C(=O)N[C@H]2CCN3C(=O)N(c4ccc(OC(F)(F)F)cc4)C(=O)[C@@H]3C2)CC1	none
COC[C@@H]1CN(C(=O)c2ccccc2OC)C[C@H]1c1ccccn1	none
COc1cc(OC)c(NC(=O)Cn2nc(-c3ccc(C)cc3)ccc2=O)cc1Cl	none
O=C(CCc1ccccc1)N1CCC(Oc2cnc3c(ccn3-c3cncnc3)c2)CC1	none
Cc1ccc(F)cc1-c1cn(C)c(=O)n2cc(COc3ccccc3)nc12	none
CCn1nc(C(=O)NCc2cccs2)c2ccccc2c1=O	none
COc1cc(CN(C)CC(=O)N2c3ccccc3NC(=O)CC2C)ccc1OC(F)F (stereo not given)	none
CC1CC1C(=O)NCCSCc1cccs1 (stereo not given)	none
COCCN1CC(C(=O)N2CCN(c3ncccc3C#N)CC2)CCC1=O (stereo not given)	KDM5B inh 31.6µM
COc1cccc(-c2cc(C(=O)NC3CC3)c3ccccc3n2)c1	none
CCOc1ccccc1Oc1coc2cc(OC(=O)c3ccc(F)cc3)ccc2c1=O	none
